About 83,000 compounds went through this panel and 20% of them were active in at least one assay; those are over-represented in the sample as a whole.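 Compound tested at a single concentration for 48 hours in 96-well plates; a percent growth value below 10 was scored as active.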 Unmarked numbers belong to inactive results. Active and inactive are the calls of the source.
These compounds were tested on MDA-MB-468 breast (assay: NCI-60 one-dose screen, 48 h (100 = growth as untreated, 0 = no growth, -100 = all killed)). Settings: 10 µM unless noted.
`COc1ccc(/C=C/C(=O)c2ccc(Nc3nc(NCCO)nc(Nc4ccc(Cl)cc4)n3)cc2)cc1` was tested, and the growth was 73%.
In the case of `CC(=O)Nc1nonc1-c1nc2ccccc2n1Cc1ccc(C(C)(C)C)cc1`, the growth is reported as 86.8%.
With `COc1ccc(-c2nn(-c3cccc(NC(=O)Nc4cccc(C(F)(F)F)c4)c3)cc2-c2ccncc2)cc1Cl` the growth was 27.5%.
`O=C(Cc1ccccc1)C(F)(F)F` gave a growth of 111%.
For `Cc1nn(C)c2ncnc(Nc3ccccc3Br)c12`, the growth was 107%.
`C#CCOc1cccc(Nc2ncnc3cc(NC(=O)CCl)ccc23)c1` was tested, and the growth was -52.5% (active).
In the case of `O=C(/C=C/c1cccc([N+](=O)[O-])c1)c1ccc(O)c(CN2CCN(c3cc4c(cc3F)c(=O)c(C(=O)O)cn4C3CC3)CC2)c1`, the growth is reported as -24.5% (active).
In the case of `COc1cc(-c2cc(/C=C/C(=O)c3ccc(N)cc3)[nH]n2)cc(OC)c1OC`, the growth is reported as -47.7% (active).
`CC(C)[C@@H]1CC[C@@H]2[C@@H]1[C@H](OC(=O)/C=C/c1ccccc1)[C@]1(C(C)C)C[C@@H](OC(=O)CO)[C@@]2(C)O1` gave a growth of 113%.
`COc1ccc(S(=O)(=O)Nc2c(/C=C\c3cc(OC)c(OC)c(OC)c3)ccc(OC)c2O)cc1` gave a growth of 10.9%.
Work on `CC(=O)c1c(C)[nH]c(-c2nc3ccc(N4CCN(C)CC4)cc3[nH]2)c1-c1ccc(N(C)C)cc1` yielded a growth of 21%.
Compound `Cc1[nH]n(C(=O)c2ccncc2)c(=O)c1N=Nc1ccc(O)c(C(=O)O)c1` has a growth of 105%.
`O=c1cc/c(=N\Nc2ccccc2)c(=O)/c1=N/Nc1ccccc1` gave a growth of 106%.
`CCC/C(=N/NC(N)=O)c1ccco1` gave a growth of 102%.
Compound `Fc1ccc(Nc2nc(Nc3ccc(-c4nc5ccccc5[nH]4)cc3)nc(N3CCCC3)n2)cc1` has a growth of 83.6%.
In the case of `O=C(/C=C/c1ccco1)Nc1ncc(Cc2ccc(F)cc2)s1`, the growth is reported as 21.5%.
With `O=C1NC(=S)S/C1=C\c1cccc([N+](=O)[O-])c1` the growth was 106%.
`COC(=O)Cc1nc(C#N)c(N(C)C)o1` was tested, and the growth was 97.8%.
`COc1ccc(/C=C\c2cc(OC)c(OC)c(OC)c2)cc1OCC(=O)Nc1nc2ccccc2s1` was tested, and the growth was 9.63% (active).
Work on `COc1ccc(/C=C/C(=O)c2cccc(B(O)O)c2)cc1O` yielded a growth of 34.9%.
`Clc1ccc(CSc2nnc(-c3ccc(Cl)cc3)n2-c2ccccc2)cc1` showed a growth of 64.8%.
With `NC(=N\N=C\c1ccccc1O)/C(N)=N/N=C/c1ccccc1O` the growth was 74%.
`COc1ccc2nc3cc([N+](=O)[O-])ccc3c(NNc3ccccc3)c2c1` was tested, and the growth was 58.3%.
`COCCOc1ccc(-c2csc(NC(=O)CN3CCN(CCO)CC3)n2)cc1NS(=O)(=O)c1cccc2c(N(C)C)cccc12` showed a growth of 60.7%.
`O=C1O[C@H]([C@H](O)CO)C(O)=C1O` was tested, and the growth was 90%.
With `O=C1C(N2CCOCC2)=Cc2cccc3cccc1c23` the growth was 72%.
Work on `COc1ccc(Nc2ncc(C#N)c(NCCCNC(=O)C3CCC3)n2)cc1` yielded a growth of 43%.
`CCOC(=O)c1cc2c(n1Cc1cc(OC)cc(OC)c1)-c1oncc1CCC2` showed a growth of 22.4%.
Work on `O=C(c1ccccc1)c1ccccc1Cl` yielded a growth of 110%.
With `O=C1c2ccccc2C(=O)c2c(NCCN=Cc3c(O)ccc4ccccc34)cccc21` the growth was 84.5%.
`COc1ccc(NC(=O)c2ccc(C(=O)Nc3ccc(OC)cc3OC)cc2)c(OC)c1` gave a growth of 85%.
Compound `CCCCCN(CCCCC)C(=O)C(CCC(=O)O)NC(=O)c1ccc(Cl)c(Cl)c1` (stereo not given) has a growth of 106%.
With `N#CC1(Nc2ccc3c4c(cccc24)CC3)CCCCC1` the growth was -35.3% (active).
`C=CC(=O)Nc1cccc(C)c1Nc1cc(-c2cccnc2Cc2c(C)c(OC)cc(OC)c2C)ncn1` was tested, and the growth was 19.5%.
For `O=C(CN1C(=O)NC2NC(=O)NC21)N/N=C/c1cccc([N+](=O)[O-])c1` (stereo not given), the growth was 97.6%.
With `COC(=O)c1c2c(c(C)[n+]([O-])c1C)C(=O)C=C(NCc1ccccc1)C2=O` the growth was -68.9% (active).
`COc1ccc(-c2cc(-c3cc(OC)ccc3O)[nH]c(=O)c2C#N)cc1` gave a growth of 59.5%.
With `COc1c(N)c2c(c([N+](=O)[O-])c1OC)C(=O)OC2` the growth was 107%.
`Cc1c(-c2csc(-n3nc(C(F)(F)F)cc3C(F)(F)F)n2)no[n+]1[O-]` was tested, and the growth was 81.2%.
`CCOC(=O)c1cnc2ccc(Br)cc2c1Nc1cccc(S(=O)(=O)NC)c1` gave a growth of 90.8%.

Reference: PubChem BioAssay (NCI)
